Test results reported in PubChem BioAssay (EPA / NIEHS).
The source made the active and inactive calls. How the source made its calls: active means hit-call score of the fitted dose curve at least 0.9, where 1 is the maximum; inactive means score below 0.9.

Test: ATG_EGR_CIS: Attagene CIS-FACTORIAL HepG2 Assay for human Early Growth Response 1 (EGR1) (AID 2282938)
Settings: HepG2 Attagene CIS-FACTORIAL EGR reporter mRNA; actives raise or lower the signal
Experimental: ATG_CIS is a cell-based, multiplexed-readout assay that uses HepG2, a human liver cell line, with measurements taken at 24 hours after chemical dosing in a 24-well plate.ATG_EGR_CIS is one of 52 assay component(s) measured or calculated from the ATG_CIS assay. It is designed to make measurements of mRNA induction, a form of inducible reporter, as detected with fluorescence intensity signals by Reverse transcription polymerase chain reaction (RT-PCR) and Capillary electrophoresis technology.Data from the assay component ATG_EGR_CIS was analyzed into 1 assay endpoint. This assay endpoint, ATG_EGR_CIS, was analyzed with bidirectional fitting relative to DMSO as the negative control and baseline of activity. Using a type of inducible reporter, measures of mRNA for gain or loss-of-signal activity can be used to understand the reporter gene at the transcription factor-level as they relate to the gene EGR1. Furthermore, this assay endpoint can be referred to as a primary readout, because this assay has produced multiple assay endpoints where this one serves a reporter gene function. To generalize the intended target to other relatable targets, this assay endpoint is annotated to the dna binding intended target family, where the subfamily is zinc finger.
Human liver HepG2 cells are transiently transfected with multiple reporter transcription units (MRTUs) in 6-well plates using FuGene 6 reagent (Roche; 3 ml FuGene/1 mg DNA). The MRTU constructs are regulated by a cis-regulating element (promoter). […] A major difference between the CIS and TRANS system is that in CIS activities of endogenous TFs are measured, whereas the TRANS assay evaluates changes in activities of exogenous, chimeric NR-Gal4 proteins. […] At the end of 24 hour incubation, total RNA was isolated using TriZol reagent (Invitrogen). The isolated RNA is then reverse-transcribed using oligo(dT) primer and Mo-MLV reverse transcriptase (Invitrogen) with DNAse I (Ambion) treatment for 30 min. The one-tenth of the produced cDNA was amplified by PCR using Taq DNA polymerase (Invitrogen) and two reporter sequence-specific primers. The PCR products were fluorescently labeled by primer extension with 6-arboxyfluorescein (6-FAM) 5'-labeled reporter sequence-specific primer (2 min at 95 C, 20 s at 68 C and 10 min at 72 C) and these products were digested with 5U of HpaI (New England Biolabs) for 2h at 37 C. The fragments were purified using Qiaquick PCR columns (Qiagen), analyzed on an ABI 3130xL genetic analyzer (Applied Biosystems) with peak positions identified by using a set of X-rhodamine (ROX)-labeled MapMarker1000 molecular weight standards (BioVentures). The raw capillary electrophoresis data was processed using Attagraph software (Attagene).

SMILES	AC50	outcome
CSC1=N[C@@](C)(c2ccccc2)C(=O)N1Nc1ccccc1	19.9 µM (active)	–
Nc1c(Cl)cc([N+](=O)[O-])cc1Cl	–	inactive
CCCCOC(=O)c1ccccc1C(=O)O	–	inactive
COP(=O)(OC)OC(Br)C(Cl)(Cl)Br (stereo not given)	–	inactive
CCCCN(CC)c1c([N+](=O)[O-])cc(C(F)(F)F)cc1[N+](=O)[O-]	–	inactive
CCNc1nc(Cl)nc(NC(C)(C)C#N)n1	–	inactive
Cc1cc(C2CC2)nc(Nc2ccccc2)n1	50 µM (active)	–
CCC(=O)Nc1ccc(Cl)c(Cl)c1	–	inactive
CCCSP(=O)(OCC)Oc1ccc(Br)cc1Cl (stereo not given)	–	inactive
C#CC(C)(C)NC(=O)c1cc(Cl)cc(Cl)c1	–	inactive
COP(=O)(NC(C)=O)SC (stereo not given)	–	inactive
CN(C)C(=O)Nc1cccc(C(F)(F)F)c1	–	inactive
CCOP(=S)(Oc1cnc(C(C)(C)C)nc1)OC(C)C (stereo not given)	19.3 µM (active)	–
C[N+]1(C)CCCCC1	–	inactive
CCOP(=O)(NC(C)C)Oc1ccc(SC)c(C)c1 (stereo not given)	–	inactive
CCCCOC(=O)[C@@H](C)Oc1ccc(Oc2ccc(C#N)cc2F)cc1	–	inactive
COP(=O)(OC)C(O)C(Cl)(Cl)Cl (stereo not given)	67.3 µM (active)	–
C=C(C)[C@H]1Cc2c(ccc3c2O[C@@H]2COc4cc(OC)c(OC)cc4[C@@H]2C3=O)O1	–	inactive
CCOC(=O)CC(SP(=O)(OC)OC)C(=O)OCC (stereo not given)	–	inactive
CCOP(=O)(SC(C)CC)N1CCSC1=O (stereo not given)	–	inactive

SMILES	AC50	outcome
CCOP(=S)(OCC)Oc1cc(C)nc(C(C)C)n1	–	inactive
Cc1ccn2nc(S(=O)(=O)Nc3c(F)cccc3F)nc2n1	–	inactive
CC(C)N(C(=O)SCC(Cl)=C(Cl)Cl)C(C)C	–	inactive
CCc1cccc(C)c1N(C(=O)CCl)C(C)COC (stereo not given)	–	inactive
FC(F)C(F)(F)OCC(Cn1cncn1)c1ccc(Cl)cc1Cl (stereo not given)	50 µM (active)	–
C[Si](Cn1cncn1)(c1ccc(F)cc1)c1ccc(F)cc1	50 µM (active)	–
O=[N+]([O-])c1cc(C(F)(F)F)c(Cl)c([N+](=O)[O-])c1Nc1ncc(C(F)(F)F)cc1Cl	–	inactive
CNc1cnn(-c2cccc(C(F)(F)F)c2)c(=O)c1Cl	–	inactive
O=C(O)c1cc(Oc2ccc(C(F)(F)F)cc2Cl)ccc1[N+](=O)[O-]	–	inactive
CCOP(=S)(OCC)SCCSCC	–	inactive
CN1COCN(Cc2cnc(Cl)s2)C1=N[N+](=O)[O-]	–	inactive
C#CCC1=C(C)C(OC(=O)C2C(C=C(C)C)C2(C)C)CC1=O (stereo not given)	50 µM (active)	–
COP(=O)(OC)SCn1c(=O)oc2cc(Cl)cnc21	–	inactive
CC1(C(=O)Nc2ccc(O)c(Cl)c2Cl)CCCCC1	32.2 µM (active)	–
S=C1NCCN1	–	inactive
N#CSCSC#N	–	inactive
CC(COc1ccc(Oc2ccccc2)cc1)Oc1ccccn1 (stereo not given)	13.2 µM (active)	–
CCCOCC(=Nc1ccc(Cl)cc1C(F)(F)F)n1ccnc1	–	inactive
O=c1ccc(=O)[nH][nH]1	–	inactive
Nc1nc(N)nc(NC2CC2)n1	–	inactive
